Laboratory results from PubChem BioAssay (NCATS).
A number with no mark means an inactive call. Calls come from the whole dose curve; as a rule, active = well fitted curve in the direction sought with a large enough effect; inconclusive = small, poorly fitted or top-dose-only effect, or another doubt; inactive = no such curve, though single readings can be large; an effect the other way counts as inactive or inconclusive. Results filed as inconclusive are left out.

Test: qHTS to identify inhibitors of the type 1 interferon - major histocompatibility complex class I in skeletal muscle: primary screen against the NCATS LOPAC collection (AID 1347405);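 note: lytic HiBiT luminescence reporting HLA-B protein level; % is set by controls: 0 for no effect and ±100 for the full control effect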
Conditions: iHSKM muscle cells, IFN-b-induced MHC-I HiBiT luminescence, 24 h; series mostly up to 45.9 µM; activity change, negative = inhibition: at the top concentration
Procedure, shortened: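 CRISPR-engineered immortalized human myoblasts (C25cl48) with HiBiT fused to endogenous HLA-B*08:01, stimulated with 4 ng/ml IFN-beta. LOPAC compounds tested as a 7-point 1:4.3 titration (top 46 uM final), 24 h at 37 C; lytic HiBiT luminescence read.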

SMILES	activity change, negative = inhibition [%]
NC(=O)CC[C@H](N)C(=O)O	-12.4
CC(C)C[C@H](NC(=O)C1OC1C(=O)O)C(=O)NCCCCN=C(N)N (stereo not given in full)	48.1
C=CCn1c(=O)c2c(nc(-c3ccc(S(=O)(=O)O)cc3)n2C)n(C)c1=O	-4.57
CC(N)(Cc1ccc(O)c(O)c1)C(=O)O (stereo not given)	-2.08
Cc1nc(N=Nc2ccc(S(=O)(=O)O)cc2S(=O)(=O)O)c(COP(=O)(O)O)c(C=O)c1O	-18
OC[C@H]1O[C@H](n2cnc3c(N[C@H]4CCC[C@@H]4O)ncnc32)[C@H](O)[C@@H]1O	-0.733
Cn1ccnc1	9.62
C=C1C[C@@]23CC[C@H]4[C@@](C)(CCC[C@@]4(C)C(=O)OC4OC(CO)C(O)C(O)C4O)[C@@H]2CC[C@]1(OC1OC(CO)C(O)C(O)C1OC1OC(CO)C(O)C(O)C1O)C3 (stereo not given in full)	-1.83
COCc1nc2c([nH]1)c(=O)n(C)c(=O)n2CC(C)C	4.95
NC(N)=N[C@@H](CCC(=O)O)C(=O)O	-0.43
COc1cc(C(O)C(=O)O)ccc1O (stereo not given)	1.3
COc1cc2c(CCNC(C)=O)c[nH]c2cc1O	8.67
CCCc1c(-c2ccc(O)cc2)nn(-c2ccc(O)cc2)c1-c1ccc(O)cc1	-7.5
NC(Cc1cccc(-c2ccccc2CP(=O)(O)O)c1)C(=O)O (stereo not given)	0.0319
Nc1ncnc2c1ncn2C1CCCO1 (stereo not given)	-4.5
C=C1C[C@@]23CC[C@H]4[C@@](C)(CCC[C@@]4(C)C(=O)O)[C@@H]2CC[C@]1(O)C3	2.87

SMILES	activity change, negative = inhibition [%]
N=C(N)c1ccc(N)cc1	-7.56
c1ccc2c(c1)CC(N1CCN(c3cccc4c3OCCO4)CC1)C2	1.54
CC(=O)[C@H]1CCC2C3CC=C4C[C@@H](OS(=O)(=O)O)CC[C@]4(C)C3CC[C@@]21C (stereo not given in full)	-14.3
C=CCN1CCc2c(cc(O)c(O)c2Cl)C(c2ccccc2)C1 (stereo not given)	-17.7
CC[N+](CC)(CC)CC(=O)Nc1c(C)cccc1C	0.129
C[N+](C)(C)CC=O	0.89
Cc1ccc([N+](=O)[O-])cc1S(=O)(=O)N(C)C	4.74
COc1ccccc1N1CCN(CCCCN2C(=O)c3ccccc3C2=O)CC1	3.81
Nc1nc2[nH]c(=O)cnc2c(=O)[nH]1	-2.45
[Li+]	0.919
O=C1OC(=O)C2C3CCC(O3)C12 (stereo not given)	-20.4
CSC(=N)N	-2.73
CSc1nc(N)c2ncn([C@@H]3O[C@H](COP(=O)(O)OP(=O)(O)O)C(O)[C@H]3O)c2n1 (stereo not given in full)	-8.19
CCCn1c(=O)c(C)cn2nc(N)nc12	-0.822
COc1cc(CNC(=O)CCCCCCC(C)C)ccc1O	-4.33
O=C(O)C1CCCNC1 (stereo not given)	7.88

Test: qHTS for inhibitors of adenylyl cyclases using a fission yeast platform: a pilot screen against the NCATS LOPAC library (AID 1347410);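 note: plate controls were DMSO vehicle for no effect and DPI positive control for full effect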
Conditions: S. pombe CHP2027, fbp1-GFP fluorescence, 18 h, yeast expressing mammalian AC9 and human GNAS; series mostly up to 57.5 µM; activity, positive = inhibition (GFP gain): at the top concentration
Procedure, shortened: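 S. pombe CHP2027 (AC9-GNAS-PDE4D2) carrying PKA-repressed fbp1-GFP, incubated 18 h at 30C in EMM with LOPAC compounds at up to 57 uM. GFP gain-of-signal read by laser scanning cytometry; DMSO negative control.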

SMILES	activity, positive = inhibition (GFP gain) [%]
NC(=O)CC[C@H](N)C(=O)O	-0.438
CC(C)C[C@H](NC(=O)C1OC1C(=O)O)C(=O)NCCCCN=C(N)N (stereo not given in full)	-0.438
COc1cc(C(O)CO)ccc1O (stereo not given)	0.007
Nc1ncnc2c1c(-c1ccc(Oc3ccccc3)cc1)cn2C1CCCC1	-0.438
NCCCNCCCCNCCCN	-0.438
Cc1nc2n(c(=O)c1CCN1CCC(c3noc4cc(F)ccc34)CC1)CCCC2O (stereo not given)	-0.438
CCN(CC)CCCCCCCCOC(=O)c1cc(OC)c(OC)c(OC)c1	-0.438
C=CCn1c(=O)c2c(nc(-c3ccc(S(=O)(=O)O)cc3)n2C)n(C)c1=O	-0.438
CC(N)(Cc1ccc(O)c(O)c1)C(=O)O (stereo not given)	-0.438
Cc1nc(N=Nc2ccc(S(=O)(=O)O)cc2S(=O)(=O)O)c(COP(=O)(O)O)c(C=O)c1O	-0.438
OC[C@H]1O[C@H](n2cnc3c(N[C@H]4CCC[C@@H]4O)ncnc32)[C@H](O)[C@@H]1O	-0.438
Cn1ccnc1	-0.438
C=C1C[C@@]23CC[C@H]4[C@@](C)(CCC[C@@]4(C)C(=O)OC4OC(CO)C(O)C(O)C4O)[C@@H]2CC[C@]1(OC1OC(CO)C(O)C(O)C1OC1OC(CO)C(O)C(O)C1O)C3 (stereo not given in full)	-0.438
COCc1nc2c([nH]1)c(=O)n(C)c(=O)n2CC(C)C	-0.438
NC(N)=N[C@@H](CCC(=O)O)C(=O)O	0.141
COc1cc(C(O)C(=O)O)ccc1O (stereo not given)	-0.438
COc1cc2c(CCNC(C)=O)c[nH]c2cc1O	-0.438
CCCc1c(-c2ccc(O)cc2)nn(-c2ccc(O)cc2)c1-c1ccc(O)cc1	0.322
NC(Cc1cccc(-c2ccccc2CP(=O)(O)O)c1)C(=O)O (stereo not given)	-0.438

SMILES	activity, positive = inhibition (GFP gain) [%]
Nc1ncnc2c1ncn2C1CCCO1 (stereo not given)	-0.438
C=C1C[C@@]23CC[C@H]4[C@@](C)(CCC[C@@]4(C)C(=O)O)[C@@H]2CC[C@]1(O)C3	-0.438
N=C(N)c1ccc(N)cc1	-0.438
c1ccc2c(c1)CC(N1CCN(c3cccc4c3OCCO4)CC1)C2	0.193
CC(=O)[C@H]1CCC2C3CC=C4C[C@@H](OS(=O)(=O)O)CC[C@]4(C)C3CC[C@@]21C (stereo not given in full)	-0.0348
C=CCN1CCc2c(cc(O)c(O)c2Cl)C(c2ccccc2)C1 (stereo not given)	-0.438
CC[N+](CC)(CC)CC(=O)Nc1c(C)cccc1C	0.763
C[N+](C)(C)CC=O	-0.438
Cc1ccc([N+](=O)[O-])cc1S(=O)(=O)N(C)C	-0.438
COc1ccccc1N1CCN(CCCCN2C(=O)c3ccccc3C2=O)CC1	-0.438
O=c1[nH]c(=S)[nH]c(-c2ccccc2)c1Cc1c(O)ccc2ccccc12	-0.438
Nc1nc2[nH]c(=O)cnc2c(=O)[nH]1	0.174
[Li+]	0.304
O=C1OC(=O)C2C3CCC(O3)C12 (stereo not given)	-0.438
CSC(=N)N	-0.438
CSc1nc(N)c2ncn([C@@H]3O[C@H](COP(=O)(O)OP(=O)(O)O)C(O)[C@H]3O)c2n1 (stereo not given in full)	0.197
CCCn1c(=O)c(C)cn2nc(N)nc12	-0.438
COc1cc(CNC(=O)CCCCCCC(C)C)ccc1O	-0.438
O=C(O)C1CCCNC1 (stereo not given)	3.32
